# Measurements from PubChem BioAssay AID504832 (National Center for Advancing Translational Sciences (NCATS), 2011).
# Among all 310,000 compounds or so, about 18,000 (5.8%) were called active. Entries that show only a call come without a potency. About 22% were inconclusive and are not listed. Only a selection was taken, and actives are over-represented in it overall. Values without a mark were called inactive. Calls come from the whole dose curve; as a rule, active = well fitted inhibition curve with a large enough effect; inconclusive = small, poorly fitted or top-dose-only effect, or another doubt; inactive = no such curve, though single readings can be large or run the other way.
# Assay: Primary qHTS for delayed death inhibitors of the malarial parasite plastid, 48 hour incubation
# Details: P. falciparum luciferase growth in erythrocytes; series mostly up to 28.7 µM
# In short: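 A one-generation exposure of luciferase-tagged malaria parasites in RPMI 1640/Albumax erythrocyte culture, 37 C and 5% CO2. Inhibition is inferred from decreased luminescence after adding detection reagent.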
# Potency is the fitted concentration of half-maximal effect.
SMILES,Potency,"activity change, negative = inhibition"
CCOC(=O)c1cnc(-n2nc(C)cc2C)nc1-n1nc(C)cc1C,inactive,–
CC(NC(=O)CN(C)S(=O)(=O)c1ccc(F)cc1)C1CC2CCC1C2 (configuration not stated),inactive,–
Cc1ccccc1N(C(=O)CNC(=O)c1cccs1)C(C(=O)NC1CCCC1)c1ccncc1 (configuration not stated),inactive,–
Cc1cccc(CN2CCC(n3nccc3NC(=O)c3ccccc3C)CC2)n1,inactive,–
O=C(CSc1nnnn1-c1ccc(O)cc1)N1N=C(c2ccc3ccccc3c2)CC1c1ccccc1 (configuration not stated),2.33 µM (active),–
CCc1ccccc1OCC(=O)Nc1ccc2c(c1)OCCO2,inactive,–
Cc1cc(C)cc(OCc2nnc(SCC(=O)OC3CCCCC3)o2)c1,inactive,–
CN(CC(=O)Nc1cccc(F)c1)C(=O)C1=COCCO1,inactive,–
Cc1ccc(N(CC(=O)NCC2CCCO2)C(=O)CNS(=O)(=O)c2ccc(Cl)cc2)cc1 (configuration not stated),inactive,–
CC(C)C[C@H](NC(=O)N1CC(=O)Nc2ccccc21)C(=O)N[C@H](Cc1ccccc1)C(=O)O,inactive,–
O=C1CC2(CCN(C(=O)COc3ccc(F)cc3)CC2)Oc2ccccc21,inactive,–
CCOc1c(Nc2cccc(Cl)c2)c(=O)c1=O,7.38 µM (active),–
Cn1c(=O)c2c(ncn2CC(COCc2ccccc2Cl)OCc2ccccc2Cl)n(C)c1=O (configuration not stated),8.28 µM (active),–
O=c1c(-c2cccc(Cl)c2)c[nH]n1-c1ccccc1,3.7 µM (active),–
CC(C)(C)OC(=O)N1CCC(NC(=O)c2[nH]cnc2C(=O)N[C@@H](Cc2ccccc2)C(=O)OCc2ccccc2)CC1,0.928 µM (active),–
CC(C)CC(=O)c1c[nH]c(C(=O)NCc2ccccc2)c1,inactive,–
CCOC(=O)c1ccccc1NS(=O)(=O)c1ccc(OC)cc1,inactive,–
COc1ccc(O)c(/C=N/N=C/c2cccc([N+](=O)[O-])c2)c1,inactive,–
O=C1c2oc3ccc(Br)cc3c(=O)c2C(c2cccc(F)c2)N1CCO (configuration not stated),inactive,–
COc1ccc(NC(=O)CN2C(=O)COc3ccc(S(=O)(=O)N4CCOCC4)cc32)c(OC)c1,inactive,–
C#CC(CCN1CCCCC1)(OC)c1ccccc1 (configuration not stated),inactive,–
Cc1cc(NC(=O)COc2ccc([N+](=O)[O-])cc2)no1,inactive,–

SMILES,Potency,"activity change, negative = inhibition"
O=C(c1ccc2nc(N3CCOCC3)sc2c1)N1CCN(c2ccc(Cl)cc2)CC1,inactive,–
COc1ccc(S(=O)(=O)N2CCN(CC(=O)NCC3(N4CCOCC4)CCCCC3)CC2)cc1,9.28 µM (active),–
CCC(CC)C(=O)Nc1c2c(nn1-c1ccc(C)cc1)CS(=O)(=O)C2,inactive,–
COCCNc1nc(N)c([N+](=O)[O-])c(NCCO)n1,inactive,–
Cc1ccc(N2C(=O)C3C4C=CC(CC4)C3C2=O)cc1Br (configuration not stated),inactive,–
O=C(c1cc2ccccc2o1)N1CCN(c2cccc(C(F)(F)F)c2)CC1,inactive,–
Cc1ccc(Nc2nnc(SCc3ccccc3)s2)cc1,inactive,–
Cc1ccc(NC(=S)NC2CCCC2)cc1,inactive,–
Cc1cccc(NC(=O)c2cccnc2Cl)n1,inactive,–
COc1cc(/C=N/N2CCN(c3ccccc3)CC2)ccc1OC(C)=O,inactive,–
O=C(Nc1cccc(S(=O)(=O)NC2=NCCC2)c1)C1CCCCC1,inactive,–
Cc1csc(NC(=O)C2=COCCO2)n1,inactive,–
COc1cc(C(=O)NCC(=O)N2CC=C(c3ccccc3)CC2)cc(OC)c1OC,inactive,–
COc1cccc(-c2noc(C3CCCN(C(=O)c4ccc(F)cc4)C3)n2)c1 (configuration not stated),inactive,–
COc1ccc(CNC(=O)COC(=O)/C=C/c2ccc(S(=O)(=O)N3CCOCC3)cc2)cc1,inactive,–
Cc1ccc(Cn2c(C)c3cnn(CC(=O)NCc4ccccn4)c(=O)c3c2C)cc1,inactive,–
O=C(O)c1ccc2c(=O)n3c(nc2c1)/C(=C/c1ccc(OC(F)F)cc1OC(F)F)CC3,inactive,–
Cc1ccc(C)c(S(=O)(=O)N2CCN(CC(=O)Nc3ccc([N+](=O)[O-])cc3)CC2)c1,inactive,–
OC(COc1ccccc1)Cn1cc(Br)cn1 (configuration not stated),inactive,–
COc1cccc(N2CC(C(=O)NCc3n[nH]c(=O)c4ccccc34)CC2=O)c1 (configuration not stated),inactive,–
COc1ccc(Cl)cc1NC(=O)C1CC(=O)N(c2ccc(F)cc2)C1 (configuration not stated),inactive,–
CCCCc1nc2ccccc2c(NC(=O)CN2CCN(C)CC2)c1CCC,inactive,–

SMILES,Potency,"activity change, negative = inhibition"
COCCn1c(SCC(=O)Nc2ccccc2F)nc2c(c1=O)SCC2,inactive,–
O=C(CCc1c[nH]c2ccccc12)NCCOc1ccccc1,inactive,–
CC(C)=CCN1CCN(CCCc2ccccc2)CC1CCO (configuration not stated),inactive,–
O=C(COC(=O)C1CC2CCCC(C1)C2=O)NC(=O)c1ccccc1 (configuration not stated),inactive,–
COc1ccc(C(CNC(=O)c2cc3c(s2)CCCC3)N2CCOCC2)cc1 (configuration not stated),inactive,–
COc1ccc(C2NC(=O)N(C)C(C)=C2[N+](=O)[O-])cc1 (configuration not stated),inactive,–
Cc1ccnc(N2CCCC(C(=O)NC3CC3)C2)n1 (configuration not stated),inactive,–
NS(=O)(=O)c1cccnc1Nc1cccc(Cl)c1,inactive,–
CCCCNC(=O)c1c[nH]c2ccc(S(=O)(=O)Nc3ccc(OCC)cc3)cc2c1=O,inactive,–
CCOC(=O)c1sc(NC(=O)CSc2nnc(-c3ccco3)o2)c(C(=O)OCC)c1C,inactive,–
Cc1ccc(NC(=O)CCN2C(=O)c3ccccc3C2=O)cc1C,inactive,–
CC(C)(C)NC(=O)C(c1ccc(Cl)cc1)N(CCO)C(=O)c1snc(C(N)=O)c1N (configuration not stated),6.57 µM (active),–
O=C(COc1coc(CN2CCN(c3ccccc3F)CC2)cc1=O)N1CCc2ccccc21,inactive,–
COC(=O)C1(C)CC1(c1ccccc1)c1ccccc1 (configuration not stated),–,-9.84% [at 0.00184 µM]
Cc1cccc([C@@H]2[C@@H]3C(=O)N(C)C(=O)[C@@H]3[C@@H]3C(=O)Nc4ccccc4C(=O)N23)c1,inactive,–
O=[N+]([O-])c1ccc(NC(=S)N2CCN(c3ccccn3)CC2)cc1,inactive,–
CCN(CC)CCCNC(=S)N(CCO)Cc1cc2cc3c(cc2[nH]c1=O)OCO3,inactive,–
COCCN(CCOC)C(=S)Nc1ccccc1Cl,inactive,–
CCOC(=O)C1(Cc2cccc(OC)c2)CCCN(C(=O)CCSC)C1 (configuration not stated),inactive,–
Cc1nc(-c2ccc(F)cc2)c(CC(=O)N2CCN(S(=O)(=O)c3ccc(F)cc3)CC2)s1,inactive,–
CCOc1ccc(CN2CCNC(=O)C2CC(=O)NCCCC2CCCC2)cc1 (configuration not stated),inactive,–
COC(=O)c1ccc([C@@H](O)[C@H](C)C(=O)CC(=O)OC(C)(C)C)cc1,inactive,–

SMILES,Potency,"activity change, negative = inhibition"
Cc1ccc(C)c(-n2c(SCC(=O)O)nc3sc4c(c3c2=O)CCCC4)c1,inactive,–
COc1cc(CN2CCCC(C(=O)c3ccc(SC)cc3)C2)cc(Cl)c1O (configuration not stated),11.7 µM (active),–
CCN(CC(=O)Nc1cc(Cl)ccc1C)C(=O)CN1C(=O)NC2(CCCC2)C1=O,inactive,–
Cc1cc(C)c2nc(SCCC#N)nc(C)c2c1,inactive,–
O=C(COC(=O)c1cccs1)NCc1cccs1,inactive,–
CCC(C)Sc1nc2c(c(=O)[nH]c(=O)n2C)n1CC(O)COc1cccc2ccccc12 (configuration not stated),10.4 µM (active),–
CC(=C1C(=O)c2ccccc2C1=O)N1CCN(c2ccccn2)CC1,inactive,–
Cc1c(-c2nn(C)c(=O)c3ccccc23)oc2ccc(F)cc2c1=O,2.62 µM (active),–
CCOC(=O)c1nnn2c3ccccc3c(=O)n(C)c12,inactive,–
Cc1cccc(C(C)C)c1NC(=O)COC(=O)C1CC(=O)N(Cc2ccccc2)C1 (configuration not stated),inactive,–
COc1cc(/C=N/NC(=O)c2ccc(N3CCCC3=O)cc2)ccc1O,inactive,–
COc1ccc2c(c1)C(NS(=O)(=O)OCC(Cl)(Cl)Cl)CCC2 (configuration not stated),inactive,–
CC(NC(=O)c1ccccc1C(=O)O)c1ccc(-n2ccnc2)cc1 (configuration not stated),inactive,–
NC(=O)C(Cc1ccccc1)NC(=O)C12CC3CC(CC(C3)C1)C2 (configuration not stated),inactive,–
Clc1ccc(CSc2nnc(/C=C/c3ccccc3)o2)c(Cl)c1,inactive,–
CC(C)(C)c1cc(C(=O)NN)n(Cc2ccc(Cl)cc2Cl)n1,10.4 µM (active),–
CCOc1ccc(-n2c(O)c(/C=N/Nc3nc(C)cc(C)n3)c3ccccc3c2=O)cc1,4.15 µM (active),–
Cc1cc(NC(=O)CCC(=O)N(CC(=O)NCC2CCCO2)c2ccccc2)no1 (configuration not stated),inactive,–
CCc1noc(C)c1C(=O)NNC(=O)c1ccc(F)cc1,inactive,–
CS(=O)(=O)N(Cc1ccc(Cl)cc1)c1ccc(C(=O)NCCSCc2ccco2)cc1,inactive,–
O=C(Nc1ccnc(-c2ccncc2)n1)c1cccs1,11.7 µM (active),–
CCOc1ccc(N2CC(C(=O)NCc3ccccn3)CC2=O)cc1 (configuration not stated),inactive,–

SMILES,Potency,"activity change, negative = inhibition"
S=C(Nc1cccc(Br)c1)N1CCn2cccc2C1c1cccnc1 (configuration not stated),11.7 µM (active),–
Cc1ccc(C(=O)NC(=S)Nc2ccc(N3CCOCC3)cc2)cc1,inactive,–
COc1ccc(-c2cc(C(=O)NCCCN3CCOCC3)no2)cc1,inactive,–
CCc1ccc2[nH]c(=O)c(Cc3ccccc3)c(O)c2c1,inactive,–
CCC(C)(C)c1ccc(OCC(=O)N(C)C)c(C(C)(C)CC)c1,11.7 µM (active),–
O=c1cc(CN2CCN(S(=O)(=O)/C=C/c3ccccc3)CC2)c2ccc(O)cc2o1,13.1 µM (active),–
Cc1ccccc1Nc1nnc(C)c(=O)[nH]1,inactive,–
O=C(NCCc1ccccc1)c1ccc2c(c1)N(Cc1ccccc1)CCS2,inactive,–
Cc1ccc(NC(=O)C(CC(=O)O)C2CCCO2)c(C)c1 (configuration not stated),inactive,–
Cn1c(=O)c2ccccc2n(CC(=O)Nc2ccc3c(c2)OCCO3)c1=O,inactive,–
Cc1cc(C)cc(Oc2nc3c(C)cccn3c(=O)c2/C=C(\C#N)C(=O)NC2CCS(=O)(=O)C2)c1 (configuration not stated),13.1 µM (active),–
O=C(OCC(=O)N(CCc1ccccc1)Cc1ccccc1)c1ccccc1[N+](=O)[O-],inactive,–
COc1ccc(C(=O)Nc2ccccc2C(=O)NCc2ccco2)cc1,inactive,–
O=C(N/N=C/c1ccc([N+](=O)[O-])o1)c1cccc(S(=O)(=O)N2CCOCC2)c1,3.7 µM (active),–
Cc1onc(-c2c(Cl)cccc2Cl)c1C(=O)NNC(=O)c1c(-c2c(Cl)cccc2Cl)noc1C,8.28 µM (active),–
CCCn1c(=N)n(CC(=O)c2ccc(Cl)c(Cl)c2)c2ccccc21,7.38 µM (active),–
C=CCOc1cccc(C2NC(=O)c3ccccc3O2)c1 (configuration not stated),inactive,–
CCOC(=O)C1=C(O)/C(=C/c2cc(C)n(-c3ccccc3)c2C)N=C1C,0.0657 µM (active),–
O=C(Nc1ccccc1N1CCCC1)c1ccc2ccccc2c1,inactive,–
